Screening data as filed in PubChem.
Platelet DG rel: platelet dense granule release activity. inhibition, %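 (compounds screened at 7.5 µM in platelet-rich plasma)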. 0.22% of 300,000 active. human platelet-rich plasma, SFLLRN dense granule ATP release, luminescence;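 active = mean replicate score, as percent of positive control, at or above 50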
SKKanGAS inh: blocks kanamycin growth of S. pyogenes SKKanGAS strain; BacTiter-Glo, 6 h; inhibition, % at 7.5 µM; 1.3% of 300,000 active;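 active = mean replicate score, as percent of positive control median, at least 50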;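 note: strain carries kanamycin resistance gene driven by streptokinase promoter and grows in 40 µg/ml kanamycin; loss of luminescence reflects streptokinase promoter inhibition or plain growth inhibition; 0% = median of DMSO wells and 100% = positive control at its reference dose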
TPT1 inh: inhibitors of Candida albicans tRNA 2'-phosphotransferase TPT1. AID 1962. 0.81% of 300,000 active. inhibition, % at 5 µM. recombinant caTPT1, FP RNA substrate dephosphorylation;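 active = inhibition above the mean of all tested compounds plus 3 SD, set per screening campaign, cut at about 24% in these data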;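 note: plate controls were DMSO alone for no effect and ferristatin control at 100 nM for full effect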
Rtt109 Vps75: C. albicans Rtt109 histone acetyltransferase inhibition. purified Rtt109/Vps75, ThioGlo CoA-SH fluorescence, 4 h. inhibition, % at 34.9 µM. 0.16% of 330,000 active. AID 540336;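 active = inhibition of at least 50% in every replicate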
Target sequence (Q5AAJ8 whole entry, looked up): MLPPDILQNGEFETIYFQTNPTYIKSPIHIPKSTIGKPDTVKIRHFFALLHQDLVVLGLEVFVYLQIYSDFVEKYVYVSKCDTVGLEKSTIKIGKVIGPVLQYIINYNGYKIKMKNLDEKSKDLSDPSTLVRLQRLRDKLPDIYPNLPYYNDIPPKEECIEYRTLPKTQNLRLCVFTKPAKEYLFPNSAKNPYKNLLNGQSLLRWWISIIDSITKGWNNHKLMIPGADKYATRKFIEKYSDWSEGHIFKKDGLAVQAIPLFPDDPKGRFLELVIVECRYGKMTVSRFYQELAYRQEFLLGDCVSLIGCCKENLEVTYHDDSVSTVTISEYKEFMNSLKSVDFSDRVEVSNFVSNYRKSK
PHOSPHO1 block: PHOSPHO1 (human) inhibition. Q8TCT1. recombinant PHOSPHO1, absorbance phosphatase assay. inhibition, % at 13.3 µM. 1.1% of 290,000 active. AID 1565; in the data active = inhibition above about 60%
Target sequence (Q8TCT1 whole entry, looked up): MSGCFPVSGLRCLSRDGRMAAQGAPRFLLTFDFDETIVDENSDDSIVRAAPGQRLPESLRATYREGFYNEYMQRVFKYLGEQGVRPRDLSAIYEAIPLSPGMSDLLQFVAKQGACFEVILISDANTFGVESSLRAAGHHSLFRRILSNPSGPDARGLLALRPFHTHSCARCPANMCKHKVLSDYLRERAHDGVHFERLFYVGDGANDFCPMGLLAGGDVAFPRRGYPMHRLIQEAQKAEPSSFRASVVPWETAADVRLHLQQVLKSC
WT yeast gro inh: growth inhibition of WT yeast, mitochondrial fusion screen; 2.1% of 190,000 active; inhibition, % at 10 µM; mitochondrial fusion phenotypic screen, WT strain; AID 1362; in the data active = inhibition above about 58%; tested in S. cerevisiae
The depositor's hits bear a star. The list is not random: actives were taken first. Their share in the collection is about 3.9%.

For COc1cc(-c2nn3c(Cc4ccccc4)nnc3s2)cc(OC)c1OC the results were Platelet DG rel 4.3, SKKanGAS inh 15.1, TPT1 inh 1.2, Rtt109 Vps75 7.1, PHOSPHO1 block 76.6* and WT yeast gro inh 18.5.
Cc1ccc(CN2CCC(=O)N2)cc1 was read as Platelet DG rel 0.2, SKKanGAS inh -4.0, TPT1 inh -1.9, Rtt109 Vps75 1.3 and PHOSPHO1 block -22.7.
O=C(CSCc1cccc(F)c1)N1CCN(c2ccccc2)CC1 was read as Platelet DG rel -1.1, SKKanGAS inh -3.3, TPT1 inh 1.1, Rtt109 Vps75 -0.1, PHOSPHO1 block 17.3 and WT yeast gro inh 23.0.
Screening O=C(O)CNC(=O)c1ccc(Oc2c(F)c(F)c(Oc3ccc(C(=O)NCC(=O)O)cc3)c(F)c2F)cc1 returned Platelet DG rel -4.3, SKKanGAS inh 0.8, TPT1 inh 2.5, Rtt109 Vps75 3.1 and PHOSPHO1 block 10.8.
CCCCC(=O)NC(=S)Nc1cccc(Cl)c1N1CCCCC1 was read as Platelet DG rel -14.4, SKKanGAS inh -13.6, TPT1 inh 1.1, Rtt109 Vps75 12.0, PHOSPHO1 block 1.8 and WT yeast gro inh 10.1.
CC1/C(=N/O)CC(c2ccccc2)N(C)C1c1ccccc1 (centres undefined) was read as Platelet DG rel 11.8, SKKanGAS inh -2.3, TPT1 inh -0.2, Rtt109 Vps75 -1.7, PHOSPHO1 block -19.8 and WT yeast gro inh 98.5*.
Screening Cn1c(N2CCN(C(c3ccccc3)c3ccccc3)CC2)nc2ccccc21 returned Platelet DG rel -14.1, SKKanGAS inh 26.8, TPT1 inh 3.5, Rtt109 Vps75 10.8 and PHOSPHO1 block 40.4.
Screening Cc1ccccc1NC(=S)N(Cc1cccs1)C1CCCCC1 returned Platelet DG rel 1.2, SKKanGAS inh 0.1, TPT1 inh -3.8, Rtt109 Vps75 0.2, PHOSPHO1 block 40.8 and WT yeast gro inh 67.1*.
For CC(C)(C)c1ccc(-n2ncc3c2CCCC3NC(=O)CCN2CCCC2=O)cc1 (centres undefined) the results were Platelet DG rel -4.0, SKKanGAS inh -3.1, TPT1 inh -6.2, Rtt109 Vps75 13.2 and PHOSPHO1 block 33.2.
For O=C(c1ccc(Br)s1)N1CCN(c2ccccn2)CC1 the results were Platelet DG rel -45.8, SKKanGAS inh 7.5, TPT1 inh -5.5, Rtt109 Vps75 -6.2 and PHOSPHO1 block -14.7.
For COc1ccc(N=C(C)C2=C(O)CSC2=O)cc1 the results were Platelet DG rel -1.4, SKKanGAS inh 5.5, TPT1 inh -1.3, Rtt109 Vps75 7.6, PHOSPHO1 block 88.8* and WT yeast gro inh -1.4.
COC(=O)c1ccc(/C=C/c2nc3ccccc3c(=O)[nH]2)cc1 was read as Platelet DG rel 62.8*, SKKanGAS inh 6.6, TPT1 inh -5.8, Rtt109 Vps75 -47.0 and PHOSPHO1 block 15.0.
Screening Cc1ccc(O)c(-c2cc(-c3ccccc3F)[nH]n2)c1 returned Platelet DG rel -29.8, SKKanGAS inh 8.0, TPT1 inh 1.0, Rtt109 Vps75 -11.0 and PHOSPHO1 block 5.5.
For COc1ccccc1N(C)S(=O)(=O)c1ccc(C(=O)Nc2cccc(Br)c2)cc1 the results were Rtt109 Vps75 4.6.
Screening CC(C)C(=O)N1CCN(c2ccc(NC(=O)c3ccc([N+](=O)[O-])o3)cc2Cl)CC1 returned Rtt109 Vps75 14.3, PHOSPHO1 block -7.5 and WT yeast gro inh 93.6*.
For NNc1ccc2c(C(F)(F)F)cc(C(F)(F)F)nc2n1 the results were Platelet DG rel -10.1, SKKanGAS inh -11.2, TPT1 inh 1.0, Rtt109 Vps75 -2.0, PHOSPHO1 block 32.5 and WT yeast gro inh -8.9.
Screening CSc1nc(SCC(=O)O)c2sc3nc(-c4ccccc4)c4c(c3c2n1)CCC4 returned Platelet DG rel 20.0, SKKanGAS inh 68.4*, Rtt109 Vps75 -1.8 and PHOSPHO1 block -44.0.
For Cc1[nH]cnc1C(=O)N/N=C/c1ccc([N+](=O)[O-])s1 the results were Platelet DG rel 43.3, SKKanGAS inh 103.2*, TPT1 inh 0.1, Rtt109 Vps75 -7.2 and PHOSPHO1 block 31.6.
For CCN1CCC(O)(C(C(=O)OC)c2ccccc2)CC1 (centres undefined) the results were Rtt109 Vps75 -1.9.
Screening Cc1nnc(NC(=O)CSc2nnc(CC(=O)Nc3ccccc3F)n2C)s1 returned Platelet DG rel 2.4, SKKanGAS inh -2.9, TPT1 inh -1.7, Rtt109 Vps75 -2.0 and PHOSPHO1 block 4.0.
For CCCc1nnc(SCC(=O)NC2CCCC2)n1CCOC the results were Platelet DG rel -3.3, SKKanGAS inh -7.2, TPT1 inh -5.2, Rtt109 Vps75 2.1 and PHOSPHO1 block 27.0.
Cc1ccc(-c2cc(C(F)F)n3ncc(C(=O)Nc4c(C)nn(Cc5c(Cl)cccc5Cl)c4C)c3n2)cc1 was read as Platelet DG rel 0.9, SKKanGAS inh 21.4, TPT1 inh -6.9, Rtt109 Vps75 -4.2, PHOSPHO1 block -5.2 and WT yeast gro inh -5.2.
CC1Cc2ccccc2N1C(=S)NC(=O)c1ccc(Cl)cc1Cl (centres undefined) was read as Platelet DG rel -19.6, SKKanGAS inh 61.0*, TPT1 inh -2.5, Rtt109 Vps75 -10.9, PHOSPHO1 block -1.4 and WT yeast gro inh 59.8*.
`O=S(=O)(NC(=NCc1ccccc1)c1ccccc1)c1ccc(Br)cc1` gave Platelet DG rel -1.2, SKKanGAS inh 52.4*, TPT1 inh -1.4, Rtt109 Vps75 7.1 and PHOSPHO1 block 57.8.
`Clc1ccc(Cn2ncc3c(N4CCCC4)ncnc32)cc1` gave Platelet DG rel 1.6, SKKanGAS inh -1.9, TPT1 inh -4.0, Rtt109 Vps75 2.4, PHOSPHO1 block -12.9 and WT yeast gro inh 9.0.
Screening C[C@H](CO)N1C[C@H](C)[C@@H](CN(C)C(=O)NC2CCCCC2)Oc2c(NC(=O)Nc3ccccc3)cccc2C1=O returned Rtt109 Vps75 10.1.
`O=c1cc(CN2CCN(c3ccccc3O)CC2)nc2sccn12` gave Platelet DG rel 72.4*, SKKanGAS inh -7.5, TPT1 inh -14.9, Rtt109 Vps75 5.7, PHOSPHO1 block 4.1 and WT yeast gro inh 7.1.
For Cc1cccc(NC(=O)CCN2C(=O)c3ccccc3S2(=O)=O)c1C the results were Platelet DG rel -2.6, SKKanGAS inh -3.6, TPT1 inh 1.4, Rtt109 Vps75 1.5 and PHOSPHO1 block 1.8.
`Cc1cccc(C)c1NC(=S)N(Cc1ccccc1)Cc1cccs1` gave Platelet DG rel 2.4, SKKanGAS inh 1.6, TPT1 inh 1.7, Rtt109 Vps75 18.6, PHOSPHO1 block -14.5 and WT yeast gro inh 72.6*.
Cc1cc(C(=O)Nc2ccc(S(=O)(=O)N3CCCC3)cc2)no1 was read as Platelet DG rel -0.8, SKKanGAS inh -1.4, TPT1 inh 0.2, Rtt109 Vps75 -2.0, PHOSPHO1 block 61.5* and WT yeast gro inh -5.0.
For CC(=O)N(Cc1cccnc1)c1cccc(-c2nc3ccccc3s2)c1 the results were Platelet DG rel -15.2, SKKanGAS inh -1.8, TPT1 inh -1.8, Rtt109 Vps75 7.4, PHOSPHO1 block 65.6* and WT yeast gro inh 22.9.
Screening CC1=Nc2ccccc2/C1=C/c1sc(=O)n(CC(=O)N2CCCC2)c1O returned Platelet DG rel -3.2, SKKanGAS inh -11.0, TPT1 inh 5.5, Rtt109 Vps75 7.1, PHOSPHO1 block 35.4 and WT yeast gro inh 5.9.
Screening N#CCCCC1(CCCC#N)OCCO1 returned Rtt109 Vps75 3.8.
